Compound activity from PubChem BioAssay.
IP6K1 inh = blocks human inositol hexakisphosphate kinase 1 | IP6K1 kinase, ADP-Glo luminescence, 2 h; active compounds read low | activity change, % (series mostly up to about 58 µM) | 0.81% of 140,000 active; in the data active = activity change below about -25%; also: % is scaled to controls: 0 for no effect and ±100 for the full control effect
Target sequence (Q92551 whole entry, looked up): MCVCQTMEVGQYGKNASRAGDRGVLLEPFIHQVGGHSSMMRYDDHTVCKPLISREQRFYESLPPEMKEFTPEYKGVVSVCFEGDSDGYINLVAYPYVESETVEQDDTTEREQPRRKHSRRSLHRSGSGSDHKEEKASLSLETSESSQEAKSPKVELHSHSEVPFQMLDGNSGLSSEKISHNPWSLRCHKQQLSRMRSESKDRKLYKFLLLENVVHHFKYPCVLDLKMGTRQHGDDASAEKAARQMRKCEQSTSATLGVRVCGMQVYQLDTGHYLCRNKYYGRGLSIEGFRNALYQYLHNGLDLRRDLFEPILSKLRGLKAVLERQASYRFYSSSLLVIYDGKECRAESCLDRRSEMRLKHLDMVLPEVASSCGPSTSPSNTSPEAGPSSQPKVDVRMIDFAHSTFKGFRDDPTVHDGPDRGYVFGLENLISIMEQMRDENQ
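ADP-Glo luminescence measures ADP made by human IP6K1 during a 2 h RT reaction with ATP/IP6 (mix at 1.3 mM/130 uM); top library doses 57.5 and 19.1 uM final.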
KDM5B inh = blocks human KDM5B histone demethylase activity; Q9UGL1; KDM5B demethylase, FDH-coupled NADH fluorescence (FDH is formaldehyde dehydrogenase); Potency, µM (highest dose often 57.7 µM), actives largely listed as inhibitors; 2.6% of 220,000 active; AID 1347165; active = well fitted inhibition curve with a large enough effect; inconclusive = small, poorly fitted or top-dose-only effect; inactive = no such curve, though single readings can be large or run the other way; also: potency is read from the fitted curve at half-maximal effect; 0% is about no effect; nearly all actives have a fitted effect of over 70% in size
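Compound dilutions met 200 nM (final) KDM5BΔAP for 10 min at room temperature before substrate addition. The substrate mix held 12.5 µM H3K4me3 with cofactors 25 µM α-ketoglutarate and 50 µM Fe²⁺. NADH signal gain over 30 min defined activity.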
Numbers without * were called inactive; i = inactive; ? = inconclusive; nt = no result given. Shown are actives, neighbours in structure and some others; about 2.8% of the full set was active somewhere.

SMILES	IP6K1 inh	KDM5B inh
N#Cc1cccc(-c2c(C(=O)NCc3cccc(Cl)c3)nc3sccn23)c1	3.2	nt
COc1cccc(Nc2ccc3c(n2)C(C)(C(=O)NCc2ccco2)CN(C)C3)c1 (configuration not stated)	-2.2	28.2µM*
Cc1nn(-c2ccccc2)c2c1C(C)N(C1CCN(C(=O)Cc3ccc(F)cc3)C1)C2=O (configuration not stated)	-0.4	nt
COc1ccccc1Nc1nc(-c2ccccc2F)nc2ccccc12	-0.1	i
COc1cccc(-c2noc(-c3ccc(N4CCCC(CO)C4)nc3)n2)c1OC (configuration not stated)	8.0	31.6µM*
CC(C)c1noc(C2Cc3ccccc3N2C(=O)CCn2cnnn2)n1 (configuration not stated)	7.5	?
Cc1ccc(C(=O)N2CCC3(CC2)N=C(c2ccc(Cl)cc2)NO3)cc1	-3.4	?
CCc1noc(-c2ccn3c(CNC(=O)c4c(F)cccc4F)nnc3c2)n1	22.1	i
CN1CCN(C(=O)CCC[C@@H]2[C@H]3CCCN4CCC[C@@H](CN2Cc2ccccc2)[C@@H]34)CC1	-7.1	31.6µM*
C/C=C/C[C@@H](C)[C@@H](O)[C@H]1C(=O)N[C@@H](CC)C(=O)N(C)CC(=O)N(C)[C@@H](CC(C)C)C(=O)N[C@@H](C(C)C)C(=O)N(C)[C@@H](CC(C)C)C(=O)N[C@@H](C)C(=O)N[C@H](C)C(=O)N(C)[C@@H](CC(C)C)C(=O)N(C)[C@@H](CC(C)C)C(=O)N(C)[C@H](C(C)C)C(=O)N1C	-2.5	nt
O=C(c1nc(-c2cccc(C(F)(F)F)c2)c2ccccn12)N1CCOCC1	-12.9	28.2µM*
CCN1CCN(CCCN2CC3(CCN(Cc4ncc[nH]4)CC3)OC2=O)CC1	13.7	i
CC(=O)Nc1cccc(C(=O)OCC(=O)N2CCOCC2)c1	nt	i
CC(C)c1nc2nccc(-c3ccccc3)n2n1	-4.5	28.2µM*
CN(C)c1cccc(-c2cnc(Nc3cccc(N[S+](C)(=O)[O-])c3)c3c2CCO3)c1	-9.5	?
CCCCCn1nc(C(=O)N2CCCC2c2nc3ccccc3s2)c2ccccc2c1=O (configuration not stated)	nt	i
N#Cc1ccccc1CN1CCCC1	nt	i
Cc1nn2c(c1-c1ccccc1Oc1ccccc1)N(Cc1cccc(C(=O)O)c1)CCC2	6.0	?
CC(=O)N1C[C@@H]2CCCN3CCC[C@@H]([C@H]23)[C@H]1CCCC(=O)N1CCN(c2ccccc2)CC1	2.3	i
O=C(c1cc(-c2cccs2)[nH]n1)N1CCc2nc3cc[nH]n3c(=O)c2C1	0.0	?
CC(C)=C(/C(=C/CS(=O)(=O)c1ccc(C)cc1)S(=O)(=O)c1ccc(Br)cc1)S(=O)(=O)c1ccc(Br)cc1	nt	i
CC(C)c1noc(-c2cccn3c(CNC(=O)c4cccnc4)nnc23)n1	19.4	?
CC1CCCC(C)N1C(=O)c1ccc2oc(-c3ccnc(Cl)c3)nc2c1 (configuration not stated)	2.4	nt
Fc1ccc(N/N=C/c2c(F)cccc2F)c(F)c1	nt	i
O=C(NCCN[S+](=O)([O-])c1cccc(C(F)(F)F)c1)c1ccc(-c2cccc(C(F)(F)F)c2)cc1	21.8	nt
SMILES	IP6K1 inh	KDM5B inh
COCC(=O)N1CCN(C(=O)c2ccc(-c3ccc(OC)nn3)cc2)CC1	8.1	nt
O=c1cc(N2CCOCC2)oc2c(-c3ccccc3O)nccc12	-21.7	i
CSc1ccc(-c2nc(CN3CCN(C(C)=O)CC3)c(C)o2)cc1	43.5	20µM*
COc1cccc([S+](=O)([O-])NC2CCN(c3ccc4nnc(C)n4n3)CC2)c1	-5.3	nt
CC(C)c1nc2c(c(-c3ccc(Cl)cc3)n1)CN(C(=O)c1ccc(Cl)nc1)CC2	-5.5	nt
Cc1ccc2oc(C(=O)O)c(C)c2c1	nt	i
Cc1ccc(-c2cc3c(=O)n(CCNC(=O)c4ccc(N(C)C)cc4)ccn3n2)c(C)c1	-0.1	28.2µM*
CN(c1cc(=O)c2ccnc(-c3cncnc3)c2o1)C1CCOCC1	-16.3	i
CCS(=O)(=O)c1ccc2oc([C@H]3CCN(Cc4ccc(OC)cc4)C3)nc2c1	12.8	?
CCN1CCN(CCCN2CC3(CCN(c4ncccc4F)CC3)OC2=O)CC1	2.9	17.8µM*
COc1ccc2c(CN3CCN(c4ccc(F)cc4)CC3)cc(=O)oc2c1	nt	i
COc1ccccc1-c1cnc(NC(=O)C2CCOCC2)c2c1CCO2	-6.2	i
O=C1c2ccccc2CN1C(CO)c1ccccc1 (configuration not stated)	nt	i
COc1ccccc1CCNC(=O)C1CC(=O)N(c2n[nH]c3cccc(F)c23)C1 (configuration not stated)	7.8	22.4µM*
CCS(=O)(=O)c1ccc2oc([C@H]3CCN(Cc4c[nH]c5ccccc45)C3)nc2c1	-5.8	31.6µM*
O=C(NC1CC1)c1ccc2nnc(Cc3ccc(Cl)cc3)n2c1	-12.9	nt
O=C(c1cc(-c2cccc(C(F)(F)F)c2)c2nncn2n1)N1CCCC1	14.9	50.1µM*
O=C(CC1C(=O)NCCN1Cc1ccc(-c2ccccc2)cc1)NC(CO)CO (configuration not stated)	20.7	20µM*
CC1(COc2ccc3[nH]ccc3c2)COc2ccc(C(=O)N3CC(O)C3)cc2N1 (configuration not stated)	-2.2	35.5µM*
COc1ccccc1-c1cccc(C(=O)N2CCC[C@H]2C(=O)NCc2ccc(C(F)(F)F)cc2)c1	-9.0	nt
CCc1cnc2c(c1SC(C)CC)c(=O)n(C)c(=O)n2C (configuration not stated)	nt	i
CCC(C)(CNC(=O)c1cc(-c2ccccc2)on1)N1CCOCC1 (configuration not stated)	nt	i
CC(C)c1nc2c(c(-c3ccc(Cl)cc3)n1)CCN(Cc1ccsc1)CC2	-1.5	?
Cc1nn(-c2ccccc2)c2c1C(C)N(C1CN(C(=O)Cc3cccc(Cl)c3)C1)C2=O (configuration not stated)	7.0	nt
COc1ccc(CNC(=O)C2CC(=O)N(c3n[nH]c4cccc(F)c34)C2)cc1 (configuration not stated)	-19.2	i
SMILES	IP6K1 inh	KDM5B inh
CN1CCN(c2nccc3c(=O)cc(N(C)C4CCOCC4)oc23)CC1	-17.7	39.8µM*
O=C(NCc1ccc2c(c1)CCN2C(=O)c1ccncc1)c1ccccc1Br	-2.1	i
COc1cccc(-c2cc(C(=O)NCc3cccc(F)c3)c3cnn(C)c3n2)c1	1.2	nt
CC(C)CCN1CCNC(=O)C1CC(=O)N(Cc1cnn(C)c1)C1CC1 (configuration not stated)	-5.7	15.8µM*
O=C(c1cn(Cc2cncn2Cc2ccc(Br)cc2)cc1-c1cccc2ccccc12)N1CCOCC1	6.8	nt
O=C(NC1CCCN(c2ccc3nnc(-c4ccccc4)n3n2)C1)C1CCCC1 (configuration not stated)	4.3	nt
Cc1nn(-c2ccccc2)c2c1C(C1CC1)N(CC1CN(C(=O)Nc3ccc(Cl)cc3)C1)C2=O (configuration not stated)	-5.4	nt
CCOc1ccc(C(=O)N2CCC3(CC2)N=C(c2ccc(Cl)cc2)NO3)cc1	1.0	28.2µM*
O=c1cc(N2CCOCC2)oc2c(-c3cccnc3)nccc12	-7.7	39.8µM*
CCCc1c(C)nc(Nc2nc(C)c3cccc(OCC)c3n2)[nH]c1=O	nt	i
Cc1nc(-c2ccccc2OC2CN(C(=O)c3ccoc3)C2)no1	-5.4	i
Cc1ccc(-c2cc3c(=O)n(CC(O)c4ccc(C)c(C)c4)ccn3n2)c(C)c1 (configuration not stated)	0.4	35.5µM*
COc1ccccc1-c1cnc(Nc2cccnc2OC)c2c1CCO2	25.7	35.5µM*
O=C(c1cc(F)ccc1F)N1CC(Oc2ccc(-c3nc(-c4ccccc4)no3)cc2)C1	7.7	i
C#CCNC(=O)C1CCCN1C(=O)c1cccc(-c2cccc(OC)c2)c1 (configuration not stated)	2.7	nt
O=C(NC[C@H]1Cn2c(-c3ccc4c(c3)OCO4)cnc2CO1)Nc1ccc(F)cc1	-17.6	28.2µM*
